# Results published in PubChem BioAssay.
# Where “and” joins values, the source holds several entries; their conditions need not be identical. Identical values can stand only once. Calls of active or inactive are those of the source.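 The calls were made as follows, unless noted: active = inhibition at or above 50% relative to wild type and mutant plate controls; inactive = inhibition below 50%.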
# How the values were obtained:
# [1] = inhibitors of mutant huntingtin aggregation, primary screen, imaging, exon1htt(103Q)mCFP cells, high-content imaging (AID 483;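 active = visual image review flags a hit and inhibition of aggregation exceeds 20%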;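 also: compound exposure lasted 3 days before fixation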;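 as to nuclei count: percent of the per-plate median nuclei count of sample wells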); conditions: exon1htt(103Q)mCFP cell line, aggregate imaging, at 2 µM; inhibition of aggregation: stronger effect = higher value; nuclei count: measured here: cell count, toxicity
# [2] = inhibitors of E-selectin induction by TNFa, primary screen, imaging, HUVEC, immunofluorescence, MLSMR starter and 10KST1 sets (AID 487;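 active = visually confirmed hit in the image check and inhibition above 20%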;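 as to inhibition: signal is fraction of cell area covered by stained E-selectin grains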;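 as to nuclei count: 100% = median nuclei count of all wells on the same plate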); conditions: HUVEC TNFalpha-induced E-selectin immunofluorescence imaging, at 2 µM; inhibition: stronger effect = higher value; nuclei count: measured here: cell number, toxicity
# [3] = DUSP6 inhibitors restoring Erk phosphorylation by chemical complementation, primary imaging in DUSP6-transfected HeLa (AID 609;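 active = compounds giving at least 50% inhibition in the cell-based MKP-3 phosphatase rescue imaging test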;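 as to inhibition: phospho-Erk level distribution per well compared with pooled transfected vehicle control wells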); conditions: HeLa MKP-3 transfected, phospho-Erk imaging KS statistic, at 10 µM, cells stimulated with TPA for 15 min
# [4] = target: Dual specificity protein phosphatase 6 (Homo sapiens) (UniProt Q16828); assay: as above; conditions: HeLa MKP-3 transfected, phospho-Erk imaging KS statistic; at 10 µM; stronger effect = higher value; cells stimulated with TPA for 15 min
# [5] = target: Voltage-gated potassium channel subunit beta-2 (Rattus norvegicus) (UniProt P62483); assay: KvBeta enzyme negative modulators, primary screen, biochemical, NADPH fluorescence (AID 622;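 active = fluorescence slope higher than the sample average by over 3 SD, cut at about -0.22 in these data, passing the limit was not always enough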;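 also: slope of raw intensity against log time taken from 70 to 1610 s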); conditions: recombinant KvBeta, 4-cyanobenzaldehyde reduction, at 10 µM, stronger effect = higher value
# [6] = target: Voltage-gated potassium channel subunit beta-2 (Rattus norvegicus) (UniProt P62483); assay: KvBeta positive modulators, primary screen, biochemical, NADPH fluorescence (AID 623;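 active = NADPH fluorescence slope more negative than the mean of all samples by about 3 SD, 99.7% confidence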;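 also: fluorescence intensity change per second fitted from 20 to 320 s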); conditions: Recombinant KvBeta, NADPH fluorescence decrease slope, 10 min; at 10 µM; stronger effect = lower value
# [7] = target: Alpha-2C adrenergic receptor (Homo sapiens) (UniProt P18825); assay: modulators of alpha2C/GIRK thallium flux, primary screen, cell-based, HEK293 alpha2C/GIRK1/2 (AID 624;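 active = fluorescence slope after compound addition differing from the mean of all screened samples at 99.7% confidence, in either direction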;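 also: slope of fluorescence ratio to pre-addition baseline per second over 15 to 24 s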); conditions: thallium flux BTC fluorescence, at 10 µM, actives lie on both sides
# [8] = inhibitors of larval lipid processing in zebrafish, primary screen, whole organism, PED6 fluorescence, gall bladder and intestine (AID 686;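 active = a full or partial loss of lipid-probe fluorescence in the fish gall bladder, intestine or both, judged by eye; inactive = no fluorescence loss, or compound toxic to the fish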;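 also: larvae 5 to 7 days old with five fish per well; signal comes from phospholipase A2 cleavage of quenched PED6 carried via bile; overnight exposure to compound and PED6 before scoring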); conditions: Zebrafish larvae PED6 lipid processing, fluorescence scoring; screened at 20 µM (by protocol)
# [9] = inhibitors of Chlamydomonas gravitaxis, primary screen, whole organism, Chlamydomonas reinhardtii, WT vs cilia-less mutant, absorbance, 96-well (AID 463189); conditions: OD600 absorbance, 2 days, at 10 µM, stronger effect = higher value;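 also: 0% = wild type cc124 cells in DMSO and 100% = ciliumless bld1 mutant cells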
# [10] = inhibitors of Sendai virus-induced IRF3 signaling, primary screen, TLR/RLR signaling modifier project, cell-based, Sendai virus stimulus, luciferase, 10K MLSCN set (AID 602276;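 active = inhibition at or above 50% at 10 µM; inactive = inhibition below 50%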;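 also: firefly luciferase from ISG56 promoter only with Renilla not read in this screen; 0% = Sendai virus plus DMSO and 100% = medium plus DMSO without virus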); conditions: HEK293 RL24 IRF3 luciferase reporter, at 10 µM, stronger effect = higher value
# [11] = inhibitors of poly I:C-induced TLR3 signaling, primary screen, cell-based, poly I:C stimulus, luciferase, 10K MLSCN set (AID 602277;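 active = inhibition of the reporter signal at or above 50%; inactive = inhibition below 50%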); conditions: HEK293-TLR3 RL24 IRF3 luciferase reporter, at 10 µM, stronger effect = higher value
# [12] = measured here: cell density z-score
# [13] = measured here: nuclear c-Myc green intensity z-score
# [14] = measured here: nuclear pErk red intensity z-score, stronger effect = higher value
# Sequence of Dual specificity protein phosphatase 6 (Homo sapiens) (Q16828 whole entry, looked up): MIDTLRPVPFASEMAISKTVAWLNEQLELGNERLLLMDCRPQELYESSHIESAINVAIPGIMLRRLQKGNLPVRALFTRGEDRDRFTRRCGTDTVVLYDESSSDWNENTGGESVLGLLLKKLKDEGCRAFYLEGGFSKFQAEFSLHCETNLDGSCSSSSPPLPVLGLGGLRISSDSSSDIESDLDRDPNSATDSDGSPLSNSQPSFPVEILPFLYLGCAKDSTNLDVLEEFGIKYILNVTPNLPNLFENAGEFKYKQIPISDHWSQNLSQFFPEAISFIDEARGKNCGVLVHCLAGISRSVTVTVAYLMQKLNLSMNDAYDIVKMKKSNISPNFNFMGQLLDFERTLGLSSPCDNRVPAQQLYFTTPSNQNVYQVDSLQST
# Sequence of Alpha-2C adrenergic receptor (Homo sapiens) (P18825 whole entry, looked up): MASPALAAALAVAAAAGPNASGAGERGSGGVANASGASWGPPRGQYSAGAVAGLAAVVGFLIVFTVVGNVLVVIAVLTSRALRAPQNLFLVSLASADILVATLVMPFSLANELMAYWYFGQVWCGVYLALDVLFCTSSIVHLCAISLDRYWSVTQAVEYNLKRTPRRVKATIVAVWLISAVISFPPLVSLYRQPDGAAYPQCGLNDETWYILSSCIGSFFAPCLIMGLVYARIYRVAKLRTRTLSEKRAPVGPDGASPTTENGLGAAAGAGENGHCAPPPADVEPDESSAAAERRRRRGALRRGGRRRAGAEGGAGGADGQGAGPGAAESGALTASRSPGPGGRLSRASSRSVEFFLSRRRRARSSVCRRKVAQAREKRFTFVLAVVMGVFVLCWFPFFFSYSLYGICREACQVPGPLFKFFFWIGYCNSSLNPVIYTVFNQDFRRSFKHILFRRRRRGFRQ
# Sequence of Voltage-gated potassium channel subunit beta-2 (Rattus norvegicus) (P62483 whole entry, looked up): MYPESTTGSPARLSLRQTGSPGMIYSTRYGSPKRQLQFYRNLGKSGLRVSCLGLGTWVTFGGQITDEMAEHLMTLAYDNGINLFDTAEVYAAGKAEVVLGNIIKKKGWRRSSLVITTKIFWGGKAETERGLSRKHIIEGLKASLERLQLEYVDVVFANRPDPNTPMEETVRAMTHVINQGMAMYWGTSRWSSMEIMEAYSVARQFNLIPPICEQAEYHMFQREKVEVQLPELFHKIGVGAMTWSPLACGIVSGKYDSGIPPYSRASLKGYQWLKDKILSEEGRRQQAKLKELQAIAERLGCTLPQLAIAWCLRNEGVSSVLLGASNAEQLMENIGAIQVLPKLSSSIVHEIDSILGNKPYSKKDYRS
SMILES,inhibition of aggregation [1],nuclei count [1],inhibition [2],nuclei count [2],"z-score [3, 12]","z-score [3, 13]","z-score [3, 14]",inhibition [4],fluorescence slope [5],NADPH fluorescence slope [6],slope [7],outcome [8],inhibition [9],inhibition [10],inhibition [11]
Nc1ccc(C(=O)O)c(O)c1,3.1% (inactive) and 6.7% (inactive),99.9% and 81.7%,-66.9% (inactive) and -44% (inactive),121% and 120%,0.96 and 0.975,-0.574 and 0.166,0.314 and -1.51,3.59% (inactive) and 13.3% (inactive),-0.483 (inactive) and -0.504 (inactive),-1.6e-05 (inactive) and -1e-05 (inactive),0.00463 (inactive) and 0.00637 (inactive),inactive,-10.5% (inactive) and -2.41% (inactive),5.21% (inactive) and 16.9% (inactive),9.44% (inactive) and 29.7% (inactive)
C1COC(NC(C2CC2)C2CC2)=N1,19% (inactive),109%,-91.3% (inactive),116%,-0.996,0.285,-0.338,25.7% (inactive),-0.468 (inactive),-4.8e-05 (inactive),0.00489 (inactive),,2.12% (inactive) and 18.6% (inactive),-6% (inactive),20.5% (inactive)
Cc1cc(C(C)(C)C)c(O)c(C)c1CC1=NCCN1,2.2% (inactive),87.4%,-50.7% (inactive),134%,0.182,0.896,-0.366,-2.29% (inactive),-0.367 (inactive),-2.8e-05 (inactive),0.00482 (inactive),inactive,6.18% (inactive) and -2.62% (inactive),16.9% (inactive),24.3% (inactive)
Cc1cn([C@H]2C=C[C@@H](CO)O2)c(=O)[nH]c1=O,-10.6% (inactive),106%,-114% (inactive),123%,-0.857,1.21,-0.244,7.39% (inactive),-0.461 (inactive),2.9e-05 (inactive),0.00508 (inactive),inactive,-4.19% (inactive) and -13.6% (inactive),16.3% (inactive),37.9% (inactive)
CCc1oc2ccccc2c1C(=O)c1cc(Br)c(O)c(Br)c1,-4.4% (inactive),98%,-113% (inactive),132%,0.0952,0.368,0.987,17.3% (inactive),-0.429 (inactive),3.1e-06 (inactive),0.00421 (inactive),inactive; toxic,129% (active),18.5% (inactive),30.1% (inactive)
CN(C)CCC(c1ccc(Br)cc1)c1ccccn1 (centres undefined),-6% (inactive),111%,-39% (inactive),109%,-1.33,-0.476,0.326,-6.41% (inactive),-0.467 (inactive),-6.3e-05 (inactive),0.00532 (inactive),inactive,0.349% (inactive) and -9.79% (inactive),5.43% (inactive),31.9% (inactive)
CN(C)CCCN1c2ccccc2Sc2ccc(C(F)(F)F)cc21,12.5% (inactive),99.9%,-14.6% (inactive),95.5%,-0.783,0.801,-0.407,13.3% (inactive),-0.487 (inactive),-8.7e-05 (inactive),0.00341 (inactive),inactive,81.9% (active) and 163% (active),18% (inactive),38.3% (inactive)
COC(=O)Nc1nc2ccc(C(=O)c3ccccc3)cc2[nH]1,-1.2% (inactive),34.6%,-48.7% (inactive),112%,1.8,-0.197,-0.901,21.2% (inactive),-0.437 (inactive),-9.9e-05 (inactive),0.0038 (inactive),inactive,-3.25% (inactive),17.6% (inactive),46.8% (inactive)
Cc1cccc(CN2CCN(C(c3ccccc3)c3ccc(Cl)cc3)CC2)c1 (centres undefined),-13.4% (inactive),103%,-28.5% (inactive),122%,-0.832,-0.304,-0.398,1.48% (inactive),-0.508 (inactive),-3.3e-06 (inactive),0.00615 (inactive),inactive,-15.7% (inactive),6.06% (inactive),30.8% (inactive)
Oc1c(Cl)cc(Cl)cc1Sc1cc(Cl)cc(Cl)c1O,13.7% (inactive),90%,-49.8% (inactive),117%,-0.357,-0.512,0.181,1.48% (inactive),-0.478 (inactive),-6e-05 (inactive),0.00369 (inactive),inactive,155% (active),10.6% (inactive),-53.7% (inactive)
